A short description of test [1]: qHTS assay to identify small molecule antagonists of the estrogen receptor beta (ER-beta) signaling pathway - cell viability counter screen (AID 1259382). Further: nearly all actives have a fitted effect of over 55% in size. Further: potency means the concentration at half of the fitted maximal effect. The method, boiled down: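 Cytotoxicity was measured in the same wells by CellTiter-Glo luminescence after 30 min at room temperature. Cells were ER-beta-bla HEK293T in charcoal-stripped serum, given compound together with 1 nM E2 and incubated 16 h at 37C.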

In test [2] the target is Estrogen receptor (Homo sapiens) (UniProt P03372). As to the kind of experiment: qHTS assay to identify small molecule agonists of the estrogen receptor alpha (ER-alpha) signaling pathway in the presence of an antagonist (AID 1259383; calls by dose curve; further: top concentration of the series differs between compounds; nearly all actives have a fitted effect of over 15% in size). The method, boiled down: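 Agonist-mode confirmation run in the presence of 10.0nM (final) ICI-182,780 antagonist. The reporter was ERE-driven luciferase in VM7Luc4E2 cells, grown in charcoal-stripped serum. Cells were exposed to 15-concentration compound series for 22hr, then ONE-Glo luminescence was read.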

Test [3] can be described thus: qHTS assay to identify small molecule agonists or antagonists of the thyroid stimulating hormone receptor (TSHR) signaling pathway - wild type cell line counter screen (AID 1259384; calls by dose curve). The method, boiled down: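 Wild-type Hek293 cells, 800/well, 18 h at 37C, then compound with Ro20-1724 for 30 min RT. cAMP by HTRF (cAMP-d2/anti-cAMP cryptate), 1 h RT, fluorescence read. 15 concentrations, triplicates.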

In test [4] the target is Thyrotropin receptor (Homo sapiens) (UniProt P16473). The test can be described thus: qHTS assay to identify small molecule antagonists of the thyroid stimulating hormone receptor (TSHR) signaling pathway (AID 1259385; calls by dose curve; further: nearly all actives have a fitted effect of over 20% in size). An outline of the steps: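 TSHR-HEK293 cells (800/well) plated 18 h, then compounds with Ro20-1724 and TSH at 1.5 ng/mL final, 30 min at room temperature. cAMP quantified by HTRF (cAMP-d2/anti-cAMP-cryptate, 1 h); 15 concentrations in triplicate.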

Test [5] can be described thus: qHTS assay to identify small molecule agonists of the estrogen receptor alpha (ER-alpha) signaling pathway in the presence of an antagonist - cell viability counter screen (AID 1259386). Further: nearly all actives have a fitted effect of over 30% in size. Further: potency means the concentration at half of the fitted maximal effect. The method, boiled down:
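Compounds tested at 15 concentrations for 22 h at 37C alongside 10.0nM (final) ICI-182,780 antagonist, in VM7Luc4E2 cells grown in phenol red-free, charcoal-stripped medium. Viability read by CellTiter-Fluor fluorescence after 1 h reagent incubation.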

The target of test [6] is Progesterone receptor (Homo sapiens) (UniProt P06401). As to the kind of experiment: qHTS assay to identify small molecule agonists of the progesterone receptor (PR) signaling pathway (AID 1346784; calls by dose curve; further: nearly all actives have a fitted effect of over 30% in size). The method, boiled down:
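Cells (PR-UAS-bla HEK 293T, GripTite) were plated in assay medium containing 2% charcoal-stripped FBS and incubated 6 hr. Test compounds in DMSO were added for 16 hr at 37C. FRET substrate was then loaded for 2 hr at room temperature before fluorescence reading.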

For test [7] the target is unchanged. As to the kind of experiment: qHTS assay to identify small molecule antagonists of the progesterone receptor (PR) signaling pathway (AID 1346795; active means well fitted inhibition curve with a large enough effect in the signal ratio in the repeat runs, not every such curve was filed as active; the % refers to the signal ratio; further: potency means the concentration at half of the fitted maximal effect). The method, boiled down:
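Antagonist mode: compounds tested against 1 nM (final) promegestone stimulation in HEK293T cells expressing PR-UAS-bla reporter, 16 hr at 37C, 5% CO2; beta-lactamase activity detected via B/G FRET substrate after 2 hr at room temperature.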

A short description of test [8]: qHTS assay to identify small molecule antagonists of the TGF-beta/Smad signaling pathway - cell viability counter screen (AID 1346824). Further: nearly all actives have a fitted effect of over 50% in size. Further: potency means the concentration at half of the fitted maximal effect. An outline of the steps:
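SBE-bla HEK 293T cells, incubated overnight, then compound plus 0.25 ng/mL TGF-beta1 (stock added) for 5 hr at 37 C. Viability was read in the same wells by CellTiter-Glo luminescence after 30 min at room temperature.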

The nature of test [9]: qHTS assay to identify small molecule agonists of the TGF-beta/Smad signaling pathway - cell viability counter screen (AID 1346829). Further: nearly all actives have a fitted effect of over 45% in size. Further: potency means the concentration at half of the fitted maximal effect. The method, boiled down:
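Same-well cytotoxicity: CellTiter-Glo added after the 2 hr room-temperature beta-lactamase substrate step, luminescence measured 30 min later; cells had 5 hr of compound at 37 C.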

Test [10] in a line: qHTS assay to identify small molecule agonists of the TGF-beta/Smad signaling pathway (AID 1346859; active means well fitted activation curve with a large enough effect in the signal ratio in the repeat runs, not every such curve was filed as active; the % refers to the signal ratio; further: series mostly up to about 77 µM). An outline of the steps:
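Reporter line: HEK 293T with stably integrated SBE-controlled beta-lactamase. Compound exposure lasts 5 hr at 37 C and 5% CO2; substrate loading follows for 2 hr at room temperature, with emission read at 460 and 530 nm.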

Test [11] in a line: Caspase-3/7 induction in HepG2 cells by small molecules, qHTS assay (AID 1346978). Further: nearly all actives have a fitted effect of over 15% in size. Further: potency means the concentration at half of the fitted maximal effect. An outline of the steps:
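Wild-type HepG2 cells, 2,000/well, settled 5 hr at 37 C and 5% CO2, then compound-treated for 17 hr; caspase-3/7 activity read by luminescent Caspase-Glo 3/7 after 30 min at room temperature.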

Test [12] is described as follows: Caspase-3/7 induction in CHO-K1 cells by small molecules, qHTS assay (AID 1346980). Further: nearly all actives have a fitted effect of over 15% in size. Further: potency means the concentration at half of the fitted maximal effect. The method, boiled down:
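Wild-type CHO-K1 cells exposed to compounds for 17hr at 37 C, 5% CO2. Caspase-3/7 activity then measured by Caspase-Glo 3/7 luminescence after 30min at room temperature.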

For test [13], the target named is Nuclear receptor subfamily 1 group I member 2 (Homo sapiens) (UniProt O75469). As to the kind of experiment: Human pregnane X receptor (PXR) small molecule agonists, qHTS assay (AID 1346982). Further: nearly all actives have a fitted effect of over 35% in size. Further: potency means the concentration at half of the fitted maximal effect. The method, boiled down: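 Agonist mode: luminescence from ONE-Glo after 24 h compound exposure at 37C in HepG2 cells carrying hPXR-responsive CYP3A4 luciferase, plated in charcoal-stripped serum medium 5 h beforehand.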

Test [14] can be described thus: qHTS assay to identify small molecule antagonists of the progesterone receptor (PR) signaling pathway - cell viability counter screen (AID 1346798). Further: nearly all actives have a fitted effect of over 50% in size. Further: potency means the concentration at half of the fitted maximal effect. The method, boiled down: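 Counter screen for cytotoxicity: viability of PR-UAS-bla HEK293T cells was measured with CellTiter-Glo luminescence following 16 hr compound exposure in the presence of R5020.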
The nature of test [15]: qHTS assay to identify small molecule agonists of the progesterone receptor (PR) signaling pathway - cell viability counter screen (AID 1346799; calls by dose curve; further: nearly all actives have a fitted effect of over 45% in size; further: potency means the concentration at half of the fitted maximal effect). An outline of the steps: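 Cells (PR-UAS-bla HEK293T) are plated at 3,000/well in 2% charcoal-stripped FBS medium, rested 6 hr, dosed and incubated 16 hr at 37C. CellTiter-Glo is then added and luminescence measured after 30 min at room temperature.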

A short description of test [16]: Human pregnane X receptor (PXR) small molecule agonists, qHTS cell viability counter screen (AID 1346977). Further: nearly all actives have a fitted effect of over 50% in size. Further: potency means the concentration at half of the fitted maximal effect. An outline of the steps: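 Cytotoxicity counter screen run in the same wells as the PXR luciferase assay, using PXR-Luc HepG2 cells in charcoal-stripped serum medium. Viability: CellTiter-Fluor fluorescence after 24hr compound treatment.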
Test [17] in a line: Caspase-3/7 induction in CHO-K1 cells by small molecules, qHTS cell viability counter screen (AID 1346979). Further: nearly all actives have a fitted effect of over 35% in size. Further: potency means the concentration at half of the fitted maximal effect. An outline of the steps: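 Cytotoxicity counter screen run in parallel with the caspase-3/7 assay: CHO-K1 cells, 16hr compound treatment at 37C, then CellTiter-Fluor for 1hr before fluorescence reading.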
Test [18] in a line: Caspase-3/7 induction in HepG2 cells by small molecules, qHTS cell viability counter screen (AID 1346981). Further: nearly all actives have a fitted effect of over 30% in size. Further: potency means the concentration at half of the fitted maximal effect. The method, boiled down: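 CellTiter-Fluor fluorescence measured viability in the same wells used for Caspase-Glo 3/7. HepG2 (wild type) at 2,000 cells/well were pre-incubated 5 hr, dosed, and given reagent at 16 hr, with 1 hr further at 37C.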
Test [19] addresses Thyrotropin-releasing hormone receptor (Homo sapiens) (UniProt P34981). As to the kind of experiment: qHTS assay to identify small molecule agonists of the thyrotropin-releasing hormone receptor (TRHR) signaling pathway (AID 1346891; calls by dose curve;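 further: HEK293 cells expressing TRHR with calcium dye readout; series mostly up to about 58 µM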). The method, boiled down:
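Cells: TRHR-Hek293, seeded and incubated 18 h. Dye loading: 2 h at 37 °C. Compound added from DMSO stock by pin tool. Read-out: kinetic calcium fluorescence over 3 min.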

Test [20] has the same target. As to the kind of experiment: qHTS assay to identify small molecule antagonists of the thyrotropin-releasing hormone receptor (TRHR) signaling pathway (AID 1346877; active means well fitted inhibition curve with a large enough effect in the repeat runs, not every such curve was filed as active; further: series mostly up to about 51 µM). An outline of the steps:
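Antagonist mode: after a 5 min room-temperature compound exposure, cells were stimulated with 1 nM (final) TRH. Dye-loaded TRHR-HEK293 cells were used, and calcium-dependent fluorescence was followed for 3 min, with 15-point titrations run in triplicate.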

Eight compounds from PubChem BioAssay (Tox21) can be followed below.

Records with an inconclusive call do not appear. Calls of active or inactive are those of the source. Unless noted, the call rests on the fitted dose curve; in most records, active means well fitted curve in the direction sought with a large enough effect in the repeat runs; inconclusive means weak or mixed curves; inactive means no such curve, though single readings can be large; an effect the other way counts as inactive or inconclusive.

Estrogen receptor (Homo sapiens), sequence (P03372 whole entry, looked up): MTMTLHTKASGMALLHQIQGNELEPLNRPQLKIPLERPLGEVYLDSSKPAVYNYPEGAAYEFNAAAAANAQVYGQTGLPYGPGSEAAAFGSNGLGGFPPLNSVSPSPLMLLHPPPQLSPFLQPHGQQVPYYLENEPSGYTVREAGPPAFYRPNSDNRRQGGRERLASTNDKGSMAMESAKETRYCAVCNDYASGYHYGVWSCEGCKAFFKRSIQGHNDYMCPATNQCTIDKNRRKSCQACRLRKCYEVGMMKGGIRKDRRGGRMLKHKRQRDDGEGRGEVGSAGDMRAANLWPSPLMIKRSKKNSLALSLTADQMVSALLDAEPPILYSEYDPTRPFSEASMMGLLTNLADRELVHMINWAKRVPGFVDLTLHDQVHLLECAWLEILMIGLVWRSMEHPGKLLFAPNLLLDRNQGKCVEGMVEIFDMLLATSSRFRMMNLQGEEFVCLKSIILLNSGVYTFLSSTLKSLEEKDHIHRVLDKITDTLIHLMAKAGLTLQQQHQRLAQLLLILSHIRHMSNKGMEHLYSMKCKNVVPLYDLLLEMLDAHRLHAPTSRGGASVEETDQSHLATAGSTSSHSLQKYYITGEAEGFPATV
Thyrotropin-releasing hormone receptor (Homo sapiens), sequence (P34981 whole entry, looked up): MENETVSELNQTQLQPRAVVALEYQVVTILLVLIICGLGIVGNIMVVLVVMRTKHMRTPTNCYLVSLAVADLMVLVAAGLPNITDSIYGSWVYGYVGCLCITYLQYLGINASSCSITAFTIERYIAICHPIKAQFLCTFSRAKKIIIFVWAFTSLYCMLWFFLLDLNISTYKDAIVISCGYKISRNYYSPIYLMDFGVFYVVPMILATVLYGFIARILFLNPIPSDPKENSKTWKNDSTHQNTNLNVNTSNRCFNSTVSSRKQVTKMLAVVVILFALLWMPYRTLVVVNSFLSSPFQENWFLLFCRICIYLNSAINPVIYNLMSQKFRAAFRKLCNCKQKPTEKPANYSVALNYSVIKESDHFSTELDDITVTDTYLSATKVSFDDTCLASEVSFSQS
Progesterone receptor (Homo sapiens), sequence (P06401 whole entry, looked up): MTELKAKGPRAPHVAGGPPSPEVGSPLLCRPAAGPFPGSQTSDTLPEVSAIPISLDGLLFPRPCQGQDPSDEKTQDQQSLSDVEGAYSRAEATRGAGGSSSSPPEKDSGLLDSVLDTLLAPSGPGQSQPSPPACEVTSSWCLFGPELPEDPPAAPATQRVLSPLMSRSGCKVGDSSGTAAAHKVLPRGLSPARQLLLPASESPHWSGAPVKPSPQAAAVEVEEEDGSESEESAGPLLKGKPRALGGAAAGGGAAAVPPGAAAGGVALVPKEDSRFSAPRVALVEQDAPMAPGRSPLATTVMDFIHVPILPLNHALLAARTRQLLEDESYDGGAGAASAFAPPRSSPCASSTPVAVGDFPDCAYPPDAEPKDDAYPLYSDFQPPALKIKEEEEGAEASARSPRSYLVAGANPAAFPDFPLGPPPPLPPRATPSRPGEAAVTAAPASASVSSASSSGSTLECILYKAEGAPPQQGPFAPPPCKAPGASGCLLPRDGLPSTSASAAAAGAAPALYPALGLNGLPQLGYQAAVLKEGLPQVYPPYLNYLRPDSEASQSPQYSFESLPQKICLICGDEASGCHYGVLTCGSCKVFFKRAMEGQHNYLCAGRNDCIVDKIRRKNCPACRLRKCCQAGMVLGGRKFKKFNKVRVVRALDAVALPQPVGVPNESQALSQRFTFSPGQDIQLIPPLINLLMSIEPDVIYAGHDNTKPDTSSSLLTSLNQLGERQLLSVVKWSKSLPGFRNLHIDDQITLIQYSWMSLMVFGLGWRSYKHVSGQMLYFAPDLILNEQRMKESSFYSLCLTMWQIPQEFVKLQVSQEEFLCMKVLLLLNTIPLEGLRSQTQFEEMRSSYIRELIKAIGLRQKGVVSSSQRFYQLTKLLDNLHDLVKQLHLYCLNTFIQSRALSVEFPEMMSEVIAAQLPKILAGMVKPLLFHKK
Nuclear receptor subfamily 1 group I member 2 (Homo sapiens), sequence (O75469 whole entry, looked up): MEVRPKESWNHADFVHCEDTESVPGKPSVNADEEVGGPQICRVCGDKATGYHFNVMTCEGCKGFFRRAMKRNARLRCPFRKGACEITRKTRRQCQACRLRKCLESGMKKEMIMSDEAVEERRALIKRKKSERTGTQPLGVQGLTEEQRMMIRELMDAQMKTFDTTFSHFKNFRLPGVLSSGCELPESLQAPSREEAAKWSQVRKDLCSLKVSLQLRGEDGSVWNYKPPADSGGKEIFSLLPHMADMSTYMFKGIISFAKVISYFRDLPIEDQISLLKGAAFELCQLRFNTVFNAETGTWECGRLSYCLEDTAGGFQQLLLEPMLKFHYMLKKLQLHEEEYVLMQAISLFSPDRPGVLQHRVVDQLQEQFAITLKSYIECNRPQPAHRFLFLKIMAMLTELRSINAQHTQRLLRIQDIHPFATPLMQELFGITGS
Thyrotropin receptor (Homo sapiens), sequence (P16473 whole entry, looked up): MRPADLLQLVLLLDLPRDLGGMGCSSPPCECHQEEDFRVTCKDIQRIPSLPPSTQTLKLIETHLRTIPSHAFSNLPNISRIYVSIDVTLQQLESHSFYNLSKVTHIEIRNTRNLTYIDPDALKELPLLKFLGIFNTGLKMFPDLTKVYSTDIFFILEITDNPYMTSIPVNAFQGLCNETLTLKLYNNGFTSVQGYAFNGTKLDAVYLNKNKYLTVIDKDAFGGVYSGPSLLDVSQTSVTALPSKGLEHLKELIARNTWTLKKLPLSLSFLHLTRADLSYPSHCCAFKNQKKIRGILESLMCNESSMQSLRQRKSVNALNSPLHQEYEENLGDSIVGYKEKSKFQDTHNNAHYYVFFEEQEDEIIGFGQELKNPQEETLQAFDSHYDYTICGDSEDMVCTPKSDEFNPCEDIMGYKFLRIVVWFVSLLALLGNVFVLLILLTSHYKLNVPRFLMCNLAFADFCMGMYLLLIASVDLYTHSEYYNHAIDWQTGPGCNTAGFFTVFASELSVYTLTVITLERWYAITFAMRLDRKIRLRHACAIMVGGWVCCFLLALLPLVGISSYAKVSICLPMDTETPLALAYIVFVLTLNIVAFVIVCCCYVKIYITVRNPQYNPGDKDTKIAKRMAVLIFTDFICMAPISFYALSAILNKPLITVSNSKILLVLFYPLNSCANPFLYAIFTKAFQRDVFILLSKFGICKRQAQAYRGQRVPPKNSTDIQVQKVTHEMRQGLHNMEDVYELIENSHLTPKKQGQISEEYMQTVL

Turning to `CCCCCCCC/C=C\CCCCCCCC(=O)N(CCO)CCO`, the Potency entry in test [1], in test [2], in [3], in [4], in [5] and in test [8] was “inactive” throughout. The Potency result in test [9], in test [11] and in test [12] was “inactive” each time. In addition, the compound was called inactive in test [6] and in test [10]. Moreover, the figures for the Potency in test [7] and in test [13] were 43.1 µM (active) and 60.9 µM (active), respectively.
As for `C=COCCCC`, the Potency result in [1], in test [2], in test [3], in [4], in test [5] and in test [14] was “inactive” throughout. Further, the Potency result in [15], in [8], in test [9], in [16], in test [11] and in [17] was “inactive” in each case. For the same compound, the Potency entry in test [12], in test [18] and in [13] was “inactive” each time. In addition, the compound was classed as inactive in [6] and in test [10].
Take `CCC(C)(C)c1ccc(CC(C)CN2C[C@@H](C)O[C@@H](C)C2)cc1` (stereo partly drawn): the Potency entry in test [1], in [2], in [3], in [5], in [7] and in test [14] was “inactive” each time. Also, the Potency entry in test [8], in test [9], in test [19], in [16], in test [11] and in test [12] was “inactive” throughout. Also, the Potency entry in test [18] and in test [13] was “inactive” in each case. In addition, the compound was classed as inactive in test [6] and in test [10].
On to `Oc1ccc(C2(c3ccc(O)c(C4CCCCC4)c3)CCCCC2)cc1C1CCCCC1`, for which the Potency in test [1] is 27.3 µM (active); in test [14], 43.3 µM (active); in test [15], 27.3 µM (active); in test [8] it was 43.6 µM (active); in [9], 49 µM (active); in [16], 19.3 µM (active). In addition, the Potency in test [11] is 24.3 µM (active); in test [17] it was 13.7 µM (active); in test [12], 13.7 µM (active); in [18] it was 30.6 µM (active); in test [13] it was 8.63 µM (active). Also, the Potency entry in test [2], in test [3] and in test [20] was “inactive” throughout.
`C[C@H]1O[C@@H](O[C@H]2CC[C@@]3(C)[C@H](CC[C@@H]4[C@@H]3C[C@@H](O)[C@]3(C)[C@@H](C5=CC(=O)OC5)CC[C@]43O)C2)C[C@H](O)[C@@H]1O[C@H]1C[C@H](O)[C@H](O[C@H]2C[C@H](O)[C@H](O[C@@H]3O[C@H](CO)[C@@H](O)[C@H](O)[C@H]3O)[C@@H](C)O2)[C@@H](C)O1`: the results for the Potency in test [1], in test [14] and in [15] were 0.188 µM (active), 0.298 µM (active) and 0.266 µM (active), respectively. The Potency result in test [2], in test [5], in test [19], in test [11], in test [17] and in test [12] was “inactive” in each case. Moreover, the Potency entry in test [13] was “inactive”. Besides, in test [6], the compound was classed as inactive.
As for `c1ccc(C[P+](c2ccccc2)(c2ccccc2)c2ccccc2)cc1`, the Potency entry in test [1], in test [2], in [3], in test [7], in [14] and in test [9] was “inactive” each time. For the same compound, the Potency entry in test [20], in test [11] and in [12] was “inactive” throughout. The Potency is 27.3 µM (active) in test [5], 24.3 µM (active) in [16] and 61.1 µM (active) in [17]. In addition, the outcome in test [6] was inactive.
`Nc1cccnc1N`: the Potency entry in test [1], in [2], in test [3], in test [7], in [14] and in test [15] was “inactive” throughout. Also, the Potency result in test [8], in test [9], in [16], in [11] and in test [12] was “inactive” throughout. Besides, the compound was classed as inactive in test [6] and in [10].
As to `C=CC(=O)O[C@H]1C[C@@H]2CC[C@@]1(C)C2(C)C`, the Potency entry in test [1], in test [2], in test [5], in test [7], in [14] and in [8] was “inactive” each time. For the same compound, the Potency entry in [9], in [20], in test [19], in test [16], in [11] and in test [17] was “inactive” in each case. Also, the Potency entry in [12] and in [13] was “inactive” throughout. Moreover, the call in test [6] and in test [10] was inactive.
